About 83,000 compounds went through this panel and 20% of them were active in at least one assay; those are over-represented in the sample as a whole.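 Assay: single dose, 48 h. Readout: percent growth (0 = no net growth; negative = cell death). Active: <10.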 Values without a mark were called inactive. Active and inactive are the calls of the source.
Key:
Experiment in all cases: NCI-60 one-dose screen, 48 h (100 = growth as untreated, 0 = no growth, -100 = all killed)
Details in all cases: 10 µM unless noted
[1] = tested on: NCI-H23 lung
[2] = tested on: NCI-H226 lung
[3] = tested on: NCI-H322M lung
[4] = tested on: HOP-62 NSCLC
[5] = tested on: NCI-H460 lung
[6] = tested on: HOP-92 NSCLC
[7] = tested on: NCI-H522 lung
[8] = tested on: A549/ATCC NSCLC
[9] = tested on: 786-0 renal
[10] = tested on: COLO 205 colon
[11] = tested on: DU-145 prostate
[12] = tested on: K-562 leukemia
[13] = tested on: MALME-3M melanoma
[14] = tested on: MDA-MB-231 breast
[15] = tested on: RXF 393 renal
[16] = tested on: SF-268 CNS
[17] = tested on: SF-295 CNS
[18] = tested on: SF-539 CNS
[19] = tested on: UACC-257 melanoma
[20] = tested on: M14 melanoma

SMILES	growth [1]	growth [2]	growth [3]	growth [4]	growth [5]	growth [6]	growth [7]	growth [8]	growth [9]	growth [10]	growth [11]	growth [12]	growth [13]	growth [14]	growth [15]	growth [16]	growth [17]	growth [18]	growth [19]	growth [20]
COc1ccc(-c2c(-c3nc4ccc(N5CCOCC5)cc4[nH]3)[nH]c(C)c2C(C)=O)cc1	52.6%	49.7%	43.6%	30.6%	57.8%	49.5%	37.8%	48.4%	45.3%	15.9%	74.6%	35.1%	36.4%	37.5%	44.8%	70.3%	35.7%	36.9%	44.7%	35.6%
Cn1cc(-c2csc(-c3cn(CCCN4CCCCC4)c4ccc(F)cc34)n2)c2cccnc21	89.2%	91.6%	86.8%	99.3%	96.1%	49%	103%	92.2%	40.3%	98.9%	98%	0.833% (active)	-43% (active)	64.2%	64.9%	89%	99.9%	83.6%	70.6%	-73.4% (active)
CCCCC[C@H]1C/C=C2/C(=O)C(Cl)=C[C@@H]2C/C=C\CCCC(=O)O[C@@H](CCCCC)C/C=C2/C(=O)C(Cl)=C[C@@H]2C/C=C\CCCC(=O)O1	-24.7% (active)	-34.3% (active)	-31.2% (active)	-52.8% (active)	-27.2% (active)	-63.4% (active)	-67.3% (active)	-51.4% (active)	-66.9% (active)	-76.4% (active)	-31.4% (active)	0.851% (active)	-14.1% (active)	-29.9% (active)	-87.5% (active)	1.58% (active)	-27.3% (active)	-11.3% (active)	-63.5% (active)	-61.5% (active)
CCSc1ncnc2c1ncn2C1OC(CO)C(O)C1O (stereo not given)	24.6%	62.9%	42.6%	21.1%	14.9%	33%	19.5%	14.6%	24.1%	20.8%	22.7%	15.9%	53.5%	64.4%	36.7%	19.4%	31.4%	25.3%	59.6%	29.6%
C[C@@H]1CCCCCCCCC[C@H](O)C(=O)C[C@@H](SC[C@@H](O)C(=O)O)C(=O)O1	96.5%	102%	116%	97.5%	108%	90.8%	66.4%	85.8%	85.7%	117%	95.2%	15.5%	94.7%	96%	112%	98%	104%	97.8%	83.4%	87%
Cc1cc(N=O)cc(C(C)(C)C)c1O	97%	85.8%	95.6%	90%	101%	73%	90.2%	73.5%	103%	92.3%	103%	98.2%	88.4%	95.1%	105%	100%	99%	103%	75.1%	92.2%
CC/C=C\C[C@H]1CC=C2C(=O)C=C[C@@H]2CC=CCCCC(=O)O[C@@H](CCCCC)CC=C2C(=O)C=C[C@@H]2CC=CCCCC(=O)O[C@@H](CCCCC)CC=C2C(=O)C=C[C@@H]2CC=CCCCC(=O)O[C@@H](CCCCC)CC=C2C(=O)C=C[C@@H]2CC=CCCCC(=O)O1	4.69% [7.9 µM] (active)	74.6% [7.9 µM]	85.7% [7.9 µM]	8.97% [7.9 µM] (active)	30.4% [7.9 µM]	7.82% [7.9 µM] (active)	-16.2% [7.9 µM] (active)	39% [7.9 µM]	23% [7.9 µM]	-26.7% [7.9 µM] (active)	20.4% [7.9 µM]	7.46% [7.9 µM] (active)	26.2% [7.9 µM]	-11.1% [7.9 µM] (active)	-4.76% [7.9 µM] (active)	12.5% [7.9 µM]	53.7% [7.9 µM]	1.99% [7.9 µM] (active)	54.4% [7.9 µM]	-3.08% [7.9 µM] (active)
COc1cc(-c2cc3ncccc3c3nc(OCCN(C)C)c4cccnc4c23)cc(OC)c1OC	13.4%	-5.43% (active)	17.9%	-45.6% (active)	-50.8% (active)	-8.69% (active)	7.46% (active)	-37.7% (active)	-88.5% (active)	3.65% (active)	1.52% (active)	7.73% (active)	8.86% (active)	20.2%	-72.1% (active)	23.1%	9.6% (active)	17.9%	15.1%	23%
O=C1/C(=C\c2ccco2)SC(=S)N1CCc1ccc(O)cc1	101%	101%	90.6%	98.1%	106%	61.2%	68.9%	99.7%	99.4%	126%	67.8%	84.8%	82%	80.5%	98.3%	94.8%	105%	88.5%	90.1%	96%
CCOC(=O)C/C(=C\c1ccccc1)C(C)=O	104%	98.7%	114%	73.4%	112%	92.2%	76.7%	67.4%	101%	102%	109%	87.6%	105%	-43.5% (active)	115%	102%	98.5%	105%	82.8%	91.9%
COC(=O)[C@]12CC[C@@H](C(/C=C/c3cccnc3)=N/O)[C@@H]1[C@H]1CC[C@@H]3[C@@]4(C)CC(=C/c5cccnc5)/C(=N/O)C(C)(C)[C@@H]4CC[C@@]3(C)[C@]1(C)CC2	43.1%	13.7%	76.5%	60%	36.8%	54.4%	43.3%	44.6%	67.8%	18%	55.6%	24.9%	39.2%	45.5%	67.1%	56.7%	30.6%	72.3%	59.1%	19.3%
N#CC1=C(N)Oc2c(sc3c(F)cccc23)C1c1ccc(Cl)cc1 (stereo not given)	43.7%	74.9%	55.1%	28.8%	13.1%	36.9%	6.14% (active)	38%	21.1%	38.4%	41%	14.2%	57.9%	43.5%	9.87% (active)	45.3%	20.2%	-0.306% (active)	66.4%	-26.1% (active)
C[C@H]1[C@H]2C3=CC[C@@H]4[C@@]5(C)C/C(=C/c6ccco6)C(=O)C(C)(C)[C@@H]5CC[C@@]4(C)[C@]3(C)CC[C@@]2(C(=O)N2CCOCC2)CC[C@@H]1C	44.2%	83.8%	95.3%	105%	94.9%	78.4%	38%	70.4%	95.5%	94.1%	88.1%	27.4%	83.3%	90.5%	62%	85.8%	81.4%	82.7%	88.4%	76.9%
Cn1c(=O)c2c(nc(N3CCCC3)n2C)n(C)c1=O	96.4%	102%	105%	104%	102%	90.9%	91.5%	85.6%	97%	110%	105%	99.2%	103%	98.9%	104%	97.3%	102%	101%	93.2%	92.3%
COc1cc(/C=N/Nc2ncnc3c2c(C)nn3-c2ccc(F)cc2)ccc1O	90.6%	102%	85.6%	106%	88.1%	60.5%	72.9%	97.6%	88.6%	104%	87.6%	75.8%	112%	84.5%	95.1%	71%	106%	96.2%	114%	102%
Brc1ccc2c(c1)c(-c1nc(-c3c[nH]c4ncccc34)cs1)cn2CCCN1CCCCC1	22.4%	71.2%	39.1%	-66.7% (active)	-67.7% (active)	31.7%	-3.42% (active)	-69.6% (active)	-74.8% (active)	-77.4% (active)	-44.4% (active)	-64.4% (active)	-45.9% (active)	-43.3% (active)	23.6%	7.71% (active)	27.3%	-77.6% (active)	66.1%	-81.4% (active)

From PubChem BioAssay (NCI)
